{"source": "PubChem BioAssay AID2685", "about": "(National Center for Advancing Translational Sciences (NCATS), 2010)", "note": "About 2,100 (0.66%) of roughly 320,000 compounds were called active. Not shown: some 53% with an inconclusive outcome. Calls follow the shape of the dose curve; as a rule, active = well fitted inhibition curve with a large enough effect in the signal ratio, with a control signal flat (not every such curve was filed as active); inconclusive = small, poorly fitted or top-dose-only effect, or effect the other way, or a change in a side signal; inactive = flat fitted curve, though single readings scatter; the % refers to the signal ratio. The entries come from a sample that favours actives as a whole. Potency is read from the fitted curve at half-maximal effect.", "data": [{"assay": "qHTS Assay for Lipid Storage Modulators in Drosophila S3 Cells;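 as to cell number change: cells counted by Cell Tracker Red CMTPX staining in the red channel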; as to lipid storage change, negative = inhibition: % is scaled to controls: 0 for no effect and ±100 for the full control effect", "conditions": "BODIPY lipid droplet fluorescence, 18-24 h, cells fed with added oleic acid; cell number change: measured here: cell count max response; series mostly up to 46.1 µM; lipid storage change, negative = inhibition: at the top concentration", "summary_of_the_method": "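Drosophila S3 cells got compounds at several concentrations plus oleic acid (400 uM solution). Laser-scanning cytometry with 488 nm excitation read lipid droplets at 500-530 nm and cells at 575-640 nm. Percent activity was relative to 20 uM Triacsin C.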", "units": {"cell number change": "%"}, "values": [{"smiles": "CCn1c(CSCc2ccc(C)cc2)nnc1SCC(=O)NCc1ccccc1", "Potency": "20.6 µM (active)", "cell number change": -15.2}, {"smiles": "Cc1cc(C)c2c(N)c(C(=O)NC3CC3)sc2n1", "lipid storage change, negative = inhibition": "-19.8% (inactive)", "cell number change": 14.6}, {"smiles": "Cc1cc(C)n(-c2ccc(C(=O)NCc3ccc4c(c3)OCO4)cc2)n1", "lipid storage change, negative = inhibition": "22% (inactive)", "cell number change": -26}, {"smiles": "O=C(c1cccs1)N1CCC(c2nc3c(nnn3Cc3cccc(Cl)c3)c(=O)[nH]2)CC1", "outcome": "inactive", "cell number change": -4.62}, {"smiles": "CC1=C(C)CC(C(=O)NCC(=O)c2ccccc2)C(C(=O)O)C1", "note": "(stereo not drawn)", "outcome": "inactive"}, {"smiles": "Cc1ccc(NC(=O)CCN2C(=O)c3ccccc3C2=O)c(C)c1", "lipid storage change, negative = inhibition": "-5.21% (inactive)", "cell number change": 5.45}, {"smiles": "COc1ccccc1CN1CCCCCC1", "lipid storage change, negative = inhibition": "4.08% (inactive)", "cell number change": 10.4}, {"smiles": "Cc1ccccc1C(=O)N1CCCC(N2CCN(Cc3ccc4c(c3)OCO4)CC2)C1", "note": "(stereo not drawn)", "lipid storage change, negative = inhibition": "5.73% (inactive)", "cell number change": 0.496}, {"smiles": "CC(C(=O)NC1CCS(=O)(=O)C1)N1C(=O)/C(=C/c2ccc(Cl)cc2)SC1=S", "note": "(stereo not drawn)", "Potency": "20.6 µM (active)", "cell number change": -12.5}, {"smiles": "CCN(CC)S(=O)(=O)c1cc(NC(=O)CNc2cccc(S(=O)(=O)N3CCOCC3)c2)ccc1C", "Potency": "2.06 µM (active)", "cell number change": -23.6}, {"smiles": "Cc1c(C(=O)NCc2cccnc2)oc2ccc(S(=O)(=O)N3CCCCCC3)cc12", "outcome": "inactive"}, {"smiles": "C[C@H](NC(=O)c1nc[nH]c1C(=O)N[C@@H](Cc1ccccc1)C(=O)OCc1ccccc1)c1ccccc1", "outcome": "inactive"}, {"smiles": "Cn1c(NC(=O)/C=C/c2c(F)cccc2Cl)cc(=O)n(C)c1=O", "lipid storage change, negative = inhibition": "-6.34% (inactive)", "cell number change": 12.8}, {"smiles": "COc1ccc(CNC(=O)c2ccc(N3CCCC3=O)cc2)cc1", "outcome": "inactive", "cell number change": 23.1}, {"smiles": "CCOCCCNC(=O)C1CCCN1C(=O)NC1CCCCC1", "note": "(stereo not drawn)", "Potency": "20.6 µM (active)", "cell number change": -3.91}, {"smiles": "O=C(O)c1ccc(N/N=C2/CCCc3ccccc32)cc1", "lipid storage change, negative = inhibition": "1.14% (inactive)", "cell number change": 24.2}, {"smiles": "COc1ccc2c(c1)c(C(=O)N/N=C/c1ccc(Br)cc1)c(C)n2C", "lipid storage change, negative = inhibition": "23% (inactive)", "cell number change": 12}, {"smiles": "COc1ccccc1-n1c(-c2ccc(F)cc2)coc1=O", "lipid storage change, negative = inhibition": "8.23% (inactive)", "cell number change": 9.35}, {"smiles": "Cc1cccc(Nc2nc(N)c([N+](=O)[O-])c(NCCO)n2)c1", "lipid storage change, negative = inhibition": "0.152% (inactive)", "cell number change": -0.837}, {"smiles": "O=C(COC(=O)CSc1cc(Cl)ccc1Cl)Nc1ncc(C(F)(F)F)cc1Cl", "lipid storage change, negative = inhibition": "5.87% (inactive)", "cell number change": 1.5}, {"smiles": "N=c1c(C(=O)NC2CCCC2)cc2c(=O)n3ccccc3nc2n1C1CCCC1", "lipid storage change, negative = inhibition": "0.118% (inactive)", "cell number change": -15.6}, {"smiles": "CS(=O)(=O)c1ccc(S(=O)CC(=O)OCc2ccccc2)c([N+](=O)[O-])c1", "note": "(stereo not drawn)", "Potency": "29.1 µM (active)", "cell number change": -65.2}, {"smiles": "Cc1ccc(S(=O)(=O)Nc2cccc(-c3ccc4nnc(C)n4n3)c2)s1", "lipid storage change, negative = inhibition": "-1.01% (inactive)", "cell number change": 7.02}, {"smiles": "O=C(/C=C/c1cccs1)Nc1nc(-c2ccccc2)cs1", "lipid storage change, negative = inhibition": "24.3% (inactive)"}, {"smiles": "Cc1cc(-c2ccco2)n(CC(=O)O)n1", "lipid storage change, negative = inhibition": "3.95% (inactive)", "cell number change": -13.3}, {"smiles": "O=C(CCC(=O)c1ccccc1)NCCc1c[nH]c2ccccc12", "lipid storage change, negative = inhibition": "3.97% (inactive)", "cell number change": -0.682}, {"smiles": "Cc1cccc(N2C(=O)CC(N(C(=O)c3ccco3)c3cccc(C)c3)C2=O)c1", "note": "(stereo not drawn)", "lipid storage change, negative = inhibition": "-2.05% (inactive)", "cell number change": 1.21}, {"smiles": "COc1ccc([C@@H]2C[C@H](c3ccccc3)Oc3cc(OC)c(OC)c(OC)c32)cc1", "Potency": "4.61 µM (active)", "cell number change": -18.2}, {"smiles": "COCCOc1ccc(C(F)(F)F)cc1NC(=O)COC(=O)c1c(C)noc1C", "outcome": "inactive", "cell number change": -13.3}, {"smiles": "C[n+]1ccc(/C=C/c2c[nH]c3ccccc23)cc1", "Potency": "4.11 µM (active)", "cell number change": 5.59}, {"smiles": "O=C(c1cccc(Br)c1)N1CCCc2ccccc21", "Potency": "0.82 µM (active)", "cell number change": -21.4}, {"smiles": "O=C(NCc1ccc2[nH]c3c(c2c1)CCCC3)c1ccc(S(=O)(=O)N2CCCCC2)cc1", "lipid storage change, negative = inhibition": "1.09% (inactive)", "cell number change": -10.5}, {"smiles": "CC(CNC(=O)c1cc(Cl)ccc1[N+](=O)[O-])NC(=O)c1cc(Cl)ccc1[N+](=O)[O-]", "note": "(stereo not drawn)", "lipid storage change, negative = inhibition": "-13.7% (inactive)", "cell number change": -7.89}, {"smiles": "O=C(CN1C(=O)S/C(=C/c2ccc(N3CCOCC3)cc2)C1=O)N1CCOCC1", "lipid storage change, negative = inhibition": "-1.55% (inactive)", "cell number change": 13.3}, {"smiles": "Cc1ccc(/C=N/NC(=O)c2nnn(-c3nonc3N)c2-c2ccccc2)o1", "outcome": "inactive", "cell number change": 4.2}, {"smiles": "COC(=O)C(C)Sc1nnc(SC(C)C(=O)OC)s1", "note": "(stereo not drawn)", "outcome": "inactive", "cell number change": 26.4}, {"smiles": "CCC(C)(C)NC(=O)CN(C(=O)c1csnn1)c1cccc2c1CCCC2", "lipid storage change, negative = inhibition": "-4.03% (inactive)", "cell number change": -10.5}, {"smiles": "O=C(NCCCc1ccccc1)C1CC(=O)N(c2ccc3c(c2)OCCO3)C1", "note": "(stereo not drawn)", "lipid storage change, negative = inhibition": "9.93% (inactive)", "cell number change": 12.6}, {"smiles": "CCOc1ccccc1NS(=O)(=O)c1ccc(OC)c(OC)c1", "lipid storage change, negative = inhibition": "3.17% (inactive)", "cell number change": -6.31}, {"smiles": "O=c1[nH]c2ccccc2nc1C(F)(F)F", "lipid storage change, negative = inhibition": "8.88% (inactive)", "cell number change": 17.1}, {"smiles": "CCn1c(=O)c(C(=O)NCc2ccccc2OC)c(O)c2ccccc21", "outcome": "inactive", "cell number change": 3.38}, {"smiles": "CNC(=O)C(=O)Nc1cc2c3c(c1)CCN3C(=O)CC2", "outcome": "inactive"}, {"smiles": "O=[N+]([O-])c1cccc(S(=O)(=O)NCc2ccncc2)c1", "Potency": "10.3 µM (active)", "cell number change": -3.97}, {"smiles": "CCOC(=O)c1sc2nc(C)nc(SCC(=O)NC(C)CCc3ccccc3)c2c1C", "note": "(stereo not drawn)", "outcome": "inactive"}, {"smiles": "O=C1N(CC(=O)N2CCc3ccccc32)CCN1Cc1ccc(Cl)cc1", "outcome": "inactive"}, {"smiles": "Cc1ccc(S(=O)(=O)N2CCCCC2CCNC(=O)C(=O)NCc2ccccc2)cc1", "note": "(stereo not drawn)", "lipid storage change, negative = inhibition": "28.7% (inactive)"}, {"smiles": "CC1Sc2ccc(S(=O)(=O)CCC(=O)NC3CCCCC3C)cc2NC1=O", "note": "(stereo not drawn)", "outcome": "inactive", "cell number change": 7.41}, {"smiles": "CCN(CC)S(=O)(=O)c1cc(OC)c(Cl)cc1OC", "outcome": "inactive", "cell number change": 14.5}, {"smiles": "CCc1ccc(OCC(=O)N(C)CCC#N)c(Br)c1", "outcome": "inactive"}, {"smiles": "COc1ccc(-c2cc(C(=O)N3CCN(c4ncccn4)CC3)c3ccccc3n2)c(OC)c1", "lipid storage change, negative = inhibition": "-1.54% (inactive)"}, {"smiles": "COc1ccc(C(C[N+](=O)[O-])n2nc(C)cc2C)cc1", "note": "(stereo not drawn)", "Potency": "5.17 µM (active)", "cell number change": -16.7}, {"smiles": "O=C(Nc1c2c(nn1-c1ccccc1)CS(=O)(=O)C2)c1ccc2c(c1)OCO2", "lipid storage change, negative = inhibition": "17.4% (inactive)", "cell number change": -19}, {"smiles": "O=C(c1ccc(NS(=O)(=O)c2cccc([N+](=O)[O-])c2)cc1)N1CCCCCC1", "lipid storage change, negative = inhibition": "18.1% (inactive)", "cell number change": -11.1}, {"smiles": "CCN1CCN(C(C)C(=O)Nc2c(C)n(C)n(-c3ccccc3)c2=O)CC1", "note": "(stereo not drawn)", "lipid storage change, negative = inhibition": "12.9% (inactive)", "cell number change": -2.1}, {"smiles": "COc1ccc(CCNC(=O)C2CCN(c3nn4c(=O)cc(C)nc4s3)CC2)cc1OC", "lipid storage change, negative = inhibition": "-13.5% (inactive)"}, {"smiles": "CCCNC(=O)Cn1cnc2sc(C(=O)N3CCN(CCC)CC3)c(C)c2c1=O", "Potency": "32.6 µM (active)", "cell number change": -2.16}, {"smiles": "Nc1nnc(SCC(=O)Nc2ccc(Cl)c(C(=O)O)c2)s1", "lipid storage change, negative = inhibition": "-24.1% (inactive)", "cell number change": -0.289}, {"smiles": "Cc1ccc(CS(=O)(=O)c2ncc(Cl)c(C(=O)Nc3nnc(C(C)C)s3)n2)cc1", "lipid storage change, negative = inhibition": "-92.2% (inactive)", "cell number change": -27.5}, {"smiles": "COC(=O)[C@H](CC(C)C)NC(=O)NC1CCCCC1C", "note": "(stereo partly drawn)", "Potency": "25.9 µM (active)", "cell number change": -4.34}, {"smiles": "O=C1NC2(CCCCC2)Cc2ccccc21", "lipid storage change, negative = inhibition": "20.7% (inactive)", "cell number change": 2.36}, {"smiles": "O=C(CNC(=O)c1cccc(-n2cnnn2)c1)Nc1ccc(F)c(F)c1", "lipid storage change, negative = inhibition": "4.76% (inactive)", "cell number change": 0.376}, {"smiles": "O=C(C1=C(O)C(=O)N(CCN2CCOCC2)C1c1ccc([N+](=O)[O-])cc1)c1cccs1", "note": "(stereo not drawn)", "lipid storage change, negative = inhibition": "-23.9% (inactive)", "cell number change": 22.6}]}]}
